Measurements reported in PubChem BioAssay.

These molecules were tested on XIP peptide (Xip251-270) (assay: small-molecule binders of XIP peptide, primary screen, biochemical, small-molecule microarray, fluorescence 635/667 nm, 0.5 µg/mL protein (AID 1183)). Details: small-molecule microarray binding, fluorescence 635 nm; higher = more signal.

SMILES	composite z-score
CO[C@@H]1COC(=O)CC=C[C@@H](C)[C@@H]2C=C[C@H](O)[C@@H](COC(=O)CCC[C@H]1C)O2	0.152
COc1ccc(O[C@H]2C=C[C@@H](c3ccccc3)O[C@@H]2COC(=O)CCC(C)=NOCC[C@@H]2C=C[C@H](OC(C)=O)[C@@H](COC(C)=O)O2)cc1	0.0553
CO[C@@H]1COC(=O)[C@H](C)NC(=O)[C@@H](C)COC(=O)CCC[C@H]1C	0.652
O=C1C[C@@H](O)[C@@H](O)[C@@H]2[C@@H]3C(=O)N(Cc4ccc5c(c4)OCO5)C(=O)[C@@H]3CC[C@@H]12	0.353
CCOC(=O)[C@H](Cc1ccccc1)NC(=O)CCC1CC(OC(=O)NCc2ccc3c(c2)OCO3)CC2(CCCC(COC(=O)NCC3CCCCC3)O2)O1 (stereo partly specified)	0.646
COc1ccc(O[C@H]2C=C[C@@H](c3ccccc3)O[C@@H]2COC(=O)N2CCCCC2)cc1	-0.216
Cc1ccc(S(=O)(=O)N[C@@H]2COC(=O)[C@H](C)COC(=O)CC=C[C@H]2C)cc1	-0.152
O=C1[C@H]2[C@H]3[C@H](O)[C@H](O)CC(=NO[C@@H]4O[C@H](CO)[C@@H](O)[C@H](O)[C@H]4O)[C@@H]3CC[C@H]2C(=O)N1Cc1ccc2c(c1)OCO2	0.567
COc1ccc(OC[C@H]2Cc3c(-c4ccccc4)nc4c(c3CO2)CN(CCOc2ccccc2)CC4)cc1	0.71
O=C1[C@H]2[C@H]3[C@H](O)[C@H](O)CC(=NOCc4ccccc4)[C@@H]3CC[C@H]2C(=O)N1C1CCCCC1	0.0602
CC(C)=NOCc1cccc(-c2cc(-c3ccccc3)no2)c1	0.326
